Screens from PubChem.
BAZ2B inh: blocks human BAZ2B | Q9UIF8 | AlphaScreen BAZ2B-H3K14Ac peptide displacement | Potency, µM (doses to about 114 µM), inactives show at the top dose activity change, negative = inhibition, usual class: inhibitors | actives 4.4% (n = 360,000); further: on the % scale 0 is the no-effect control and ±100 the full control effect; nearly all actives have a fitted effect of over 60% in size
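Compounds, titrated to a top concentration of 110 uM, were incubated 30 min at room temperature with preformed BAZ2B/acetyl-K14 H3 peptide complex (50 nM each). Proximity signal was measured by AlphaScreen after 20 min with beads.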
HP1b binding inh: blocks HP1-beta chromodomain binding to methylated histone tails. Potency, µM (series often up to 114 µM), for the others: top-dose activity change, negative = inhibition, actives largely listed as inhibitors. P83916. actives 0.56% (n = 390,000). AlphaScreen HP1-beta / biotin-H3K9me3 peptide binding; further: nearly all actives have a fitted effect of over 70% in size
Target sequence (P83916 whole entry, looked up): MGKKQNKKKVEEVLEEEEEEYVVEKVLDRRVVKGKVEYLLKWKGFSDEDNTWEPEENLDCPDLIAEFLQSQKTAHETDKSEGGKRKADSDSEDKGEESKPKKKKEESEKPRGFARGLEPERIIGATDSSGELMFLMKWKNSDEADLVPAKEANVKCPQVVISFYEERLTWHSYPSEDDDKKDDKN
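Compound inhibition of the preformed complex between 50 nM HP1-beta and 50 nM biotinylated H3K9me3 peptide was read by AlphaScreen. Buffer was PBS pH 7.4 with 0.01% Tween-20. Incubations ran 30 min at room temperature, with 10 ug/mL donor/acceptor beads.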
G9a block: blocks human histone lysine methyltransferase G9a; Q96KQ7; G9a H3K9 monomethylation, AlphaScreen, 2 h; Potency, µM (doses to about 102 µM), without a hit: top-dose activity, negative = inhibition, hits mostly inhibitors; actives 8.8% (n = 350,000); further: on the % scale 0 is the no-effect control and ±100 the full control effect; nearly all actives have a fitted effect of over 75% in size
Target sequence (Q96KQ7 913-1193 limits assumed): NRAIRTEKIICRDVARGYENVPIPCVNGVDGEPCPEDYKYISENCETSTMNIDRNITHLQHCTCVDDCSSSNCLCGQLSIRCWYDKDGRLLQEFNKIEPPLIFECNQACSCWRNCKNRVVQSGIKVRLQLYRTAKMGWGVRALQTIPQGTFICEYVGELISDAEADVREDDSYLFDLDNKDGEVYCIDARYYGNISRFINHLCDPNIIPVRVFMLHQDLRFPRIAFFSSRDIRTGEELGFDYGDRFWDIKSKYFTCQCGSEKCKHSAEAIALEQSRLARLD
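AlphaScreen read-out: biotin-H3K9 peptide (500 nM) methylation by 20 nM enzyme with 20 uM SAM, 2 h at room temperature after 15 min compound preincubation; anti-monomethyl H3K9 antibody plus donor/acceptor beads, 10 min dark.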
JMJD2A Tudor: inhibitors of human JMJD2A Tudor domain. O75164. AlphaScreen JMJD2A-Tudor / H3K4me3 peptide binding. Potency, µM (highest dose often 114 µM), without a hit: at the highest dose activity change, negative = inhibition, actives largely listed as inhibitors. actives 4.4% (n = 390,000). AID 504339; further: on the % scale 0 is the no-effect control and ±100 the full control effect; nearly all actives have a fitted effect of over 50% in size
L3MBTL1 block: blocks human L3MBTL1. Q9Y468. AlphaScreen L3MBTL1–H3K9me1 peptide binding. Potency, µM (doses to about 57.1 µM), for the others: at the highest dose activity, negative = inhibition, most hits filed as inhibitors. actives 0.66% (n = 230,000); further: on the % scale 0 is the no-effect control and ±100 the full control effect; nearly all actives have a fitted effect of over 60% in size
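Read-out is AlphaScreen signal from streptavidin donor and nickel chelate acceptor beads (10 ug/mL final each) bridging L3MBTL1 (50 nM) and biotinylated K9-monomethylated H3(1-15) peptide (75 nM), after 30 min compound exposure at room temperature.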
An asterisk follows results filed as active; ? = inconclusive; · = not tested or not shown; [ ] = another dose, or the depositor's remark. Most compounds without a hit are left out; they make up all but 11% or so of the library. The call rests on the fitted dose curve; in most records, active means well fitted inhibition curve with a large enough effect; inconclusive means small, poorly fitted or top-dose-only effect; inactive means no such curve, though single readings can be large or run the other way. Potency means the concentration at half of the fitted maximal effect.

SMILES	BAZ2B inh	HP1b binding inh	G9a block	JMJD2A Tudor	L3MBTL1 block
CN(C)S(=O)(=O)c1cccc(NC(=O)COC(=O)/C=C/c2ccc(Br)o2)c1	-33%	?	45µM*	-14%[11.4 µM]	-15%
O=c1c(O)c(-c2cccs2)oc2ccccc12	9%	27%	18µM*	-7%	21%
CCN(CC)c1ccc(NC(=O)CN2CCN(c3nc(C)cc(C)n3)CC2)cc1	35µM*	?	?	-18%[11.4 µM]	?
CN1CCC(N(C)S(=O)(=O)c2ccc(NC(=O)COc3ccc(Cl)cc3)cc2)CC1	0%	20%	16%[12.7 µM]	-19%	-9%
Cc1nc(-c2ccccc2)sc1C(=O)O	-23%	-9%	?	?	-1%
Cc1ccc(CSC2=Nc3ccccc3C3=NC(CCC(=O)NCc4ccco4)C(=O)N23)cc1 (centres undefined)	?	?	?	-32%	-1%
Cc1ccc(C2CC(=O)n3nc(-c4ccc(Cl)cc4)nc3S2)cc1 (centres undefined)	2%	32%	-47%[59 µM]	9%	·
CCOC(=O)C(=CNNc1cccc(Cl)c1)C(=O)OCC	-8%	?	3.5µM*	79µM*	-23%
CNc1cc([N+](=O)[O-])ccc1N/C=C/C(=O)c1ccc2c(c1)OCO2	-7%	23%	40%[59 µM]	-12%	-7%
C=CCNC(=S)N/N=C/c1cn(C)c2ccccc12	-25%	?	·	56µM*	·
CCC(=O)NC1=C(Cl)C(=O)C(NC(=O)CC)=C(Cl)C1=O	45µM*	4µM*	0.25µM*	4µM*	-22%
COc1ccc(-c2sc3ccccc3c2-c2ccc(OCCN(C)C)cc2)cc1	·	?	·	35µM*	0%
Cc1ccccc1C(=O)N(Cc1ccc(N(C)C)cc1)Cc1ccco1	35µM*	?	13µM*	45µM*	·
O=c1c(-c2cc(F)cc(F)c2)nc2cnc(N3CCNCC3)nc2n1-c1ccccc1	·	·	9%[0.501 µM]	·	·
CC(=O)Nc1ccn(C2CC3OCC(NC(=O)C(Cc4ccccc4)NC(=O)OC(C)(C)C)C3O2)c(=O)n1 (centres undefined)	·	41%	·	-21%	·
COc1ccc(C2C=C(c3ccccc3)Nc3nc(NS(=O)(=O)c4ccc(C)cc4)nn32)cc1 (centres undefined)	2%	18%	-2%[59 µM]	-19%	·
CCOc1ccc(CNC(=O)CCCn2c(=O)c3cccn3c3ccccc32)cc1	-34%	-17%	?	?	·
COc1ccccc1NC(=O)N1CCN(C)CC1	50µM*	-29%	20µM*	40µM*	1%
CCOc1cc(CNc2ccc(O)cc2)ccc1OCc1ccc(Cl)cc1	-33%	?	?	-36%	·
Cc1cc(C(=O)CSc2cccc[n+]2[O-])c(C)n1-c1ccccc1	?	16%	?	-25%	-9%[11.4 µM]
O=C(CSc1nnc(-c2cccnc2)n1C1CCCCC1)NC1CCCCC1	10%	17%	-8%	-4%	17%
COc1ccccc1NC(=O)C1=C(C)Nc2nc(SCc3ccccc3)nn2C1c1cccs1 (centres undefined)	0%	26%	?	-9%	·
CCOc1ccc(C2C(C(=O)c3cccs3)=C(O)C(=O)N2CCN2CCOCC2)cc1 (centres undefined)	-21%	46%	50µM*	-2%	·
COc1cc(/C=C2/C(=O)NN(c3cccc(C)c3)C2=O)cc([N+](=O)[O-])c1O	40µM*	?	35µM*	56µM*	?
O=C(NCC1CCCO1)C1CCN(CC2CCCCC2)CC1 (centres undefined)	?	-18%	?	35µM*	·
CCOC(=O)N1CCC(NC(=O)c2ccc3c(c2)N(Cc2cc(C)ccc2C)C(=O)c2ccccc2S3=O)CC1 (centres undefined)	-15%	23%	-29%[59 µM]	-19%	·
